From PubChem
Rab9 promoter act = qHTS Assay for Rab9 Promoter Activators | 2.8% of 320,000 active | Huh7 Rab9 promoter-luciferase reporter, luminescence, 24 h | Potency, µM (highest dose often 9.22 µM), for the others: top-dose activation, negative = inhibition, most hits filed as activators; note: % of control where 0% means no effect; nearly all actives have a fitted effect of over 60% in size
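Luciferase signal after 10 min detection reagent at ambient indicates Rab9 promoter upregulation; stably transfected Huh7 cells were treated 24 h with compound in DMSO at 37 °C, 5% CO2.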
ELG1 genotoxic = qHTS screen for small molecules that induce genotoxicity in human embryonic kidney (HEK293T) cells expressing luciferase-tagged ELG1; 1.3% of 330,000 active; Potency, µM (doses to about 46 µM), for the others: at the top dose activity change, positive = activation, actives largely listed as activators; HEK293T ELG1-luciferase reporter, luminescence, 16 h; AID 504466, 2011; note: % of control where 0% means no effect; nearly all actives have a fitted effect of over 60% in size
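Cells (2,000/well) expressing the ELG1-luciferase fusion are dosed by pin tool and kept 16 hr at 37 °C, 5% CO2. Signal comes from ONE-Glo luciferase reagent after 30 min at room temperature.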
SMN2 splice enh = qHTS Assay for Enhancers of SMN2 Splice Variant Expression; HEK293 SMN2-luciferase splicing reporter, luminescence, 30-36 h; 2.8% of 210,000 active; Potency, µM (titrated, usually from 46.1 µM), for inactives: at the highest dose activity change, positive = activation, usual class: activators; AID 1458, 2008; note: % of control where 0% means no effect; nearly all actives have a fitted effect of over 55% in size
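HEK293 cells carry an SMN2 minigene-luciferase reporter in which exon 7 inclusion puts luciferase in frame. Cells were seeded at 2000 cells/well, attached for 10-12 hours, then exposed to compounds for 30-36 hours at 37C before ONE-Glo luminescence.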
ELG1 repair inh = qHTS screen for small molecules that inhibit ELG1-dependent DNA repair in human embryonic kidney (HEK293T) cells expressing luciferase-tagged ELG1; HEK293T ELG1-luciferase reporter, luminescence, 16 h; DNA damage induced by 5-fluorouridine; Potency, µM (series often up to 46.1 µM), inactives show at the top dose activity change, negative = inhibition, most hits filed as inhibitors; 2.3% of 330,000 active; AID 504467, 2011; note: % is set by controls: 0 for no effect and ±100 for the full control effect; nearly all actives have a fitted effect of over 55% in size
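5-Fluorouridine DNA damage + compound/DMSO, 2,000 cells/well, 16 h, 37 °C/5% CO2. ONE-Glo, 30 min RT, luminescence. Readout = decrease in reporter signal.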
NPC1 promoter act = qHTS Assay for NPC1 Promoter Activators. 2.4% of 320,000 active. Potency, µM (series often up to 9.22 µM), without a hit: at the top dose activation, usual class: activators. AID 485313, 2010. Huh7 NPC1 promoter luciferase reporter, 24 h; note: % of control where 0% means no effect; nearly all actives have a fitted effect of over 60% in size
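Quantitative HTS used a cell-based reporter: Huh7 cells stably bearing the NPC1 promoter upstream of luciferase were treated with compounds for 24 h, and promoter activation was read as luminescence.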
FLuc modulator = qHTS profiling assay for firefly luciferase inhibitor/activator using purifed enzyme and Km concentrations of substrates (counterscreen for miR-21 project) | AID 588342, 2011 | Luciferin 4-monooxygenase (Photinus pyralis), P08659 | Potency, µM (top dose mostly 57.5 µM), inactives show top-dose activity change, negative = inhibition, most hits filed as inhibitors | 6.9% of 360,000 active | purified FLuc, Km substrates, luminescence inhibition;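 note: plate controls were vehicle for no effect and reference inhibitor for full effect; nearly all actives have a fitted effect of over 55% in size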
Target sequence (P08659 whole entry, looked up): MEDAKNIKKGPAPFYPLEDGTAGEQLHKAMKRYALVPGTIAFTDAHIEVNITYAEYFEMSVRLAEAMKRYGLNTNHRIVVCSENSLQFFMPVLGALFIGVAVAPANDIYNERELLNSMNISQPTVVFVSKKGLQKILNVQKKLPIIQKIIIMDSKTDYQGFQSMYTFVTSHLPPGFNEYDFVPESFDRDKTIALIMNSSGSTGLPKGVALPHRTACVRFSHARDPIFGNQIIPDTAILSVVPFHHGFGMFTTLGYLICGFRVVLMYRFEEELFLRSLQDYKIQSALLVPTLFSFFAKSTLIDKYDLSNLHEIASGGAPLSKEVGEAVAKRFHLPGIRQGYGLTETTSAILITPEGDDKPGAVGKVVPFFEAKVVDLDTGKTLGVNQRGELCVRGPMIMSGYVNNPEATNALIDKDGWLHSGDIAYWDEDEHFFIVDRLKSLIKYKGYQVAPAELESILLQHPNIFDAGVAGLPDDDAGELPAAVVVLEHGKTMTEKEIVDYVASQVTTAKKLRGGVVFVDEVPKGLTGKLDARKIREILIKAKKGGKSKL
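Biochemical qHTS of compounds, final roughly 60 µM downward over six points, against 10 nM purified firefly luciferase using Km concentrations of substrates (10 uM D-luciferin, 10 uM ATP) in Tris acetate pH 7.5 buffer; luminescence output.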
* marks the source's active call; other numbers are inactive results; u = inconclusive; x = not tested or not shown; [ ] = remark or other dose. Compounds with a hit are over-represented: about 9.2% of the library has one in this group of screens. Calls come from the whole dose curve; as a rule, active = well fitted curve in the direction sought with a large enough effect; inconclusive = small, poorly fitted or top-dose-only effect, or another doubt; inactive = no such curve, though single readings can be large; an effect the other way counts as inactive or inconclusive. Potency is the fitted concentration of half-maximal effect.

SMILES	Rab9 promoter act	ELG1 genotoxic	SMN2 splice enh	ELG1 repair inh	NPC1 promoter act	FLuc modulator
COc1cccc(NC(=O)Nc2cc(C)on2)c1	23%	8%	x	u	27%	u
O=C1COc2ccc(S(=O)(=O)N3CCN(c4ccccc4)CC3)cc2N1	-1%	-2%	x	0%	-2%	0%
Cc1ccc(Oc2ccc(Oc3ccc(C)cc3)nn2)cc1	26%	2%	1%	u	17%	-4%
CC(C)(C)CC(=O)Nc1cc2c3c(c1)CC(=O)N3CCC2	-3%	6%	x	20%	0%	1%
CC(=O)N1CCC2(CC1)CCN(c1ccccc1)CC2	x	x	-14%	x	x	x
CCCC(=O)Nc1ccc(NC(=O)c2cc3ccccc3o2)c(OC)c1	2.5µM*	18%	x	0%	4µM*	u
O=C(NCc1ccccc1Cl)C1CCCN1S(=O)(=O)c1ccccc1F (stereo unspecified)	-3%	-7%	x	-3%	-3%	-2%
CCc1ccc(S(=O)(=O)Nc2ccc(-c3ccc4nnc(C)n4n3)cc2)s1	-3%	23µM*	x	u	-4%	18%
COc1ccc2nc(NC(=O)c3ccc(F)cc3)sc2c1	1.4µM*	u	x	u	2.5µM*	0.85µM*
COc1ccccc1-c1nc(-c2ccccc2)nc(N2CCN(C)CC2)c1C#N	-9%	-10%	-20%	21µM*	-6%	2%
O=C(O)c1nc(NCCc2ccccc2)ncc1Cl	-3%	-1%	x	-2%	-8%	4%
O=C(Nc1ccc(Cl)c(S(=O)(=O)N2CCOCC2)c1)c1cc(-c2ccccn2)nc2ccccc12	-2%	-10%	-1%	18µM*	-6%	-6%
Cc1cccc(NC(=O)c2c(O)c3ccccc3[nH]c2=O)c1	0.71µM*	u	x	u	1.6µM*	u
Cc1cnc(C(=O)OCC(=O)c2ccccc2)cn1	-1%	3%	x	6%	-2%	u
Cc1cccc(NC(=S)/N=C(\N)Nc2nc(C)c3ccccc3n2)c1	-10%	-3%	-34%	-11%	0%	u
CCOc1cccc(NC(=O)/C(C#N)=C/c2cccnc2)c1	-1%	0%	x	-3%	-6%	17µM*
COc1ccc(-c2oc3ccc(-c4cc(OC)c(OC)c(OC)c4)cc3c2C#Cc2ccccn2)cc1	x	-3%	x	u	x	x
COc1cccc(C(=O)Nc2nc3ccccc3[nH]2)c1	0.71µM*	0.37µM*	u	u	0.56µM*	0.76µM*
Cc1cc(C)nc(N/N=C/C(Cl)=C/c2ccccc2)n1	u	u	-8%	u	u	13µM*
O=C(CSc1nnnn1-c1ccccc1)NC(=O)Nc1ccc2c(c1)OCCO2	u	u	u	u	u	19µM*
O=C(Nc1ccc(N2CCOCC2)cc1)Nc1ccc2nc(-c3ccco3)c(-c3ccco3)nc2c1	-8%	-7%	-18%	6.5µM*	-3%	-6%
O=c1cc(-c2ccc(Cl)cc2)oc(=O)[nH]1	0%	-1%	x	0%	-3%	17µM*
CCn1c(/C=N/n2cnnc2)nc2ccccc21	9%	0%	-22%	0%	0%	0%
CC(=O)Nc1nc2c(C)cc(NC(=O)C3CCCCC3)cc2s1	1.8µM*	u	x	u	2.2µM*	x
Cc1ccc(C)c(CN2C(=O)C(O)(c3c[nH]c4ccccc34)c3ccccc32)c1 (stereo unspecified)	x	x	5%	x	x	-16%
